# High-throughput results from PubChem.
# CCT modulator = High-Throughput Screening for Modulators of Cytosolic Chaperonin Activity; purified chaperonin ATPase assay, HTRF ADP detection, 30 min; activity change, % (concentration not given with the values), hits read low; actives 0.3% (n = 360,000); AID 651819, 2012; in the data active = activity change below about -30%
#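 TRiC (40 or 20 nM final, by batch activity) in 30 mM Tris pH 7.4, 100 mM KCl, 5 mM MgCl2, 1 mM DTT was treated with compound at 76 uM single dose, then 10 uM ATP, 30 min at 37 °C. ADP was read by HTRF Transcreener.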
# PLK1 PBD inh = qHTS for Inhibitors of PLK1-PDB (polo-like kinase 1 - polo-box domain): Primary Screen | Serine/threonine-protein kinase PLK1 (Homo sapiens), P53350 | Plk1 PBD binding of FITC phosphopeptide, fluorescence polarization | Potency, µM, for the others: max response, negative = inhibition, usual class: inhibitors | actives 2.8% (n = 360,000) | AID 720504, 2013; also: potency is read from the fitted curve at half-maximal effect; series mostly up to about 57 µM; nearly all actives have a fitted effect of over 65% in size
# Sfp inh = qHTS Assay for Inhibitors of Bacillus subtilis Sfp phosphopantetheinyl transferase (PPTase) | 4'-phosphopantetheinyl transferase ffp (Bacillus subtilis), Q9F4F7 | Biochemical Sfp PPTase activity, qHTS | Potency, µM, without a hit: largest response in the series, negative = inhibition, most hits filed as inhibitors | actives 3.5% (n = 310,000) | AID 1490, 2009;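 also: the enzyme is Sfp with the accession as filed and its product quenches rhodamine fluorescence; potency is read from the fitted curve at half-maximal effect; 0% = enzyme reaction without inhibitor and -100% = no enzyme wells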
#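 Fluorescence-quenching assay with 15 nM Sfp, 5 uM rhodamine-CoA and 12.5 uM BHQ-2-labelled ybbR peptide in pH 7.6 Hepes/MgCl2 buffer. Enzyme was pre-incubated with compound for 15 min at room temperature. Rate was taken from the 30-min fluorescence change (525/598 nm).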
# G9a inh = qHTS Assay for Inhibitors of Histone Lysine Methyltransferase G9a | actives 8.8% (n = 350,000) | Potency, µM (titrated, usually from 102 µM), without a hit: at the highest dose activity, negative = inhibition, hits mostly inhibitors | G9a H3K9 monomethylation, AlphaScreen, 2 h; also: potency is read from the fitted curve at half-maximal effect; nearly all actives have a fitted effect of over 75% in size
# Target sequence (Q96KQ7 913-1193 limits assumed): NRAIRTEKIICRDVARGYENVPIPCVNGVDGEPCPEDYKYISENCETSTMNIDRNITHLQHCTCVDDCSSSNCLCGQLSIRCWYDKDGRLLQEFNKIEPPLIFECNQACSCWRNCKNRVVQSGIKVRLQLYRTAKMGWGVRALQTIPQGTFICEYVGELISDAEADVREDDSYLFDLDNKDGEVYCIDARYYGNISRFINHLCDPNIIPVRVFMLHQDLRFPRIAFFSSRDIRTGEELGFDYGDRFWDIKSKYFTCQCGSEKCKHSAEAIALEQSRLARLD
#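 Compounds were preincubated with 20 nM G9a for 15 min, after which biotinylated H3K9 peptide (500 nM) and SAM (20 uM) started a 2 h room-temperature reaction. Monomethylated product was quantified by antibody-based AlphaScreen chemiluminescence.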
# VDR inhibitor = Inhibitors of the vitamin D receptor (VDR): qHTS; Vitamin D3 receptor (Homo sapiens), P11473; VDR-SRC2-3 peptide fluorescence polarization, 2 h; Potency, µM, for the others: max response, negative = inhibition, actives largely listed as inhibitors; actives 0.93% (n = 400,000); also: potency is read from the fitted curve at half-maximal effect
#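 Inhibition of the VDR/SRC2-3 peptide interaction is quantified by fluorescence polarization. Compounds (23 nl, pintool) incubate with the reagents for 2 hours at ambient room temperature.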
# MmCpn inh = Inhibitors of TCP-1 ring complex (TRiC) of Methanococcus maripaludis (MmCpn): qHTS. purified Mm-Cpn ATPase, ADP Transcreener TR-FRET. Potency, µM (series often up to 76.9 µM), for inactives: at the highest dose activity, negative = inhibition, actives largely listed as inhibitors. actives 0.031% (n = 330,000); also: potency is read from the fitted curve at half-maximal effect; nearly all actives have a fitted effect of over 80% in size
#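 Eu-cryptate anti-ADP/ADP-d2 competition gives a ratio inversely related to ADP. Enzyme at 25 nM was pre-exposed to compound for 10 min, then given 10 uM ATP for 30 min, 37°C throughout.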
# The depositor's hits bear a star; ? = inconclusive; / = not tested or not shown; [ ] = another dose, or the depositor's remark. Most compounds without a hit are left out; they make up all but 10% or so of the library. Unless noted, calls follow the shape of the dose curve; as a rule, active = well fitted curve in the direction sought with a large enough effect; inconclusive = small, poorly fitted or top-dose-only effect, or another doubt; inactive = no such curve, though single readings can be large; an effect the other way counts as inactive or inconclusive. Unless noted, % is scaled to controls: 0 for no effect and ±100 for the full control effect.
SMILES,CCT modulator,PLK1 PBD inh,Sfp inh,G9a inh,VDR inhibitor,MmCpn inh
COc1ccc(-c2sc(Nc3ccccc3)n[n+]2-c2ccc(F)cc2)cc1Br,-0.8,?,15.4%,?,-10.7%,-9.1%
COc1ccc(CNc2nc(-c3cccnc3)nc3ccccc23)c(OC)c1,/,/,-24.8%,-24.9%[0.501 µM],-8.8%,/
S=c1[nH]nc(-c2ccco2)n1/N=C/c1ccccn1,/,/,79.4µM*,-119.8%,/,0.4%
CCCn1c(=O)c2sccc2n2c(CCCC(=O)N3CCN(c4cccc(C)c4C)CC3)nnc12,/,/,/,-3.7%[59 µM],4.1%,/
CC1(CC(=O)N/N=C/c2ccc(-c3ccc(Cl)cc3)o2)OCCO1,-1.2,-5.5%,2.0%,?,-9.7%,1.3%
COc1ccccc1-c1cc(C(=O)NC2CCN(C)CC2)c2ccc(Cl)c(C)c2n1,1.2,-4.9%,56.2µM*,14.2%,12.4%,2.6%
Cc1ccnc(SCC(=O)N2CCc3ccccc3C2)n1,1.3,-18.3%,-10.2%,39.8µM*,2.2%,0.2%
Cc1nnc(SCC(=O)N(C)CC(=O)Nc2ccccc2Cl)s1,-8.0,-1.1%,/,50.1µM*,4.1%,1.8%
CN1CCN(C(=O)NC2CCCCC2)CC1,-0.4,-4.5%,-16.5%,8.91µM*,11.3%,-0.1%
Cc1cc(NC(=O)c2cc(-c3ccc(F)cc3)on2)nn1Cc1ccc(Cl)cc1,/,/,/,-25.3%[59 µM],-21.8%,/
CN(C)N1C(N)=C(C#N)C(c2ccsc2)C2=C1CCCC2=O (stereo not drawn),-1.5,0.0%,0.6%,24.0%[59 µM],?,-0.3%
Cc1nn(C(C)C(=O)N2CCN(c3ccc(Cl)cc3)CC2)c(=O)c2cc3occc3n12 (stereo not drawn),/,/,/,?,6.8%,/
O=C(NNS(=O)(=O)c1ccc(Br)cc1)c1ccccc1-n1cccc1,-0.7,0.3%,27.6%,14.6%,20.3%,3.0%
COCCNc1nnc(SCC(=O)N(C)c2c(N)n(Cc3ccccc3)c(=O)[nH]c2=O)s1,-1.5,-1.3%,/,22.4µM*,-11.3%,0.9%
CC(C)CCNC(=O)c1cccc(-n2cnc3cccnc32)c1,/,/,/,13.9%[59 µM],3.7%,/
CCOC(=O)C1=C(c2ccccc2)NC(SC)=C(C#N)C1c1ccco1 (stereo not drawn),-2.4,-17.6%,-0.3%,44.7µM*,27.4%,0.6%
Cc1ccc(Cl)cc1NC(=O)Cn1c(=O)c(CNc2ccccc2)cc2cc3c(cc21)OCCO3,/,/,/,7.94µM*,3.8%,/
N#Cc1ccc(CN2CC3(CCN(C(=O)c4cccc(F)c4)CC3)C2)cc1,/,/,12.8%,1.2%[12.7 µM],-7.7%,/
CCN(c1ccc(NC(=O)COC(=O)c2ccc(C)s2)cc1)C(C)C,-0.6,-19.0%,-7.3%,10µM*,16.6%,-3.7%
O=C(NNC(=S)NCc1ccco1)c1cccs1,-1.7,-11.8%,29.0%,?,-10.2%,-1.8%
Cc1ccc(-c2nnc(N(C)C(=O)C3CCCO3)s2)cn1 (stereo not drawn),-3.4,-4.1%,-10.9%,44.7µM*,-1.8%,-1.1%
CCc1ccc(NC(=O)Cn2c3[n+](c4c(F)c(F)ccc42)CCCCC3)cc1,-0.5,-3.8%,?,?,5.1%,0.5%
CN1CCN(C(CNC(=O)c2cccc(F)c2)c2ccc3c(c2)OCO3)CC1 (stereo not drawn),/,/,/,-2.5%[59 µM],22.3%,/
COc1ccc(-c2nc(SC(CC(=O)NCCO)c3cccs3)n[nH]2)cc1 (stereo not drawn),-3.5,2.1%,7.7%,44.7µM*,-22.2%,1.2%
